# Bioassay records as filed in PubChem.
# Rows were chosen to be rich in hits. Some 2.2% of all compounds tested hit in one or more screens of this group.
# APP 5UTR inh: inhibitors of APP translation via 5'UTR reporter, primary screen, APP 5'UTR luciferase, SH-SY5Y cells. SH-SY5Y APP 5'UTR-luciferase reporter, luminescence. actives 0.82% (n = 190,000). inhibition, % at 2 µM. AID 1285, 2008;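 active = inhibition above a set limit, derived from the sample mean plus 3 SD, cut at about 45% in these data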
# IEC-6 cytotox: cytotoxicity in IEC-6 intestinal epithelial cells, primary screen, cytotoxicity control for KLF5 inhibitor project, cell-based, luminescence; IEC-6 cytotoxicity, luminescence viability; inhibition, % at 5 µM; actives 0.78% (n = 290,000); AID 1825, 2009;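 note: 0% = plate median of test compound wells and 100% = cytotoxic reference compound wells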
# aSyn UTR inh: MLPCN primary screen, SNCA 5' untranslated region | actives 0.82% (n = 300,000) | inhibition, % (tested at 7.5 µM) | alpha-synuclein 5'UTR reporter, inhibitor activity; in the data active = inhibition above about 60%;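 note: H4 neuroglioblastoma cells stably carrying SNCA 5'UTR luciferase fusion; 0% = DMSO wells and 100% = positive control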
# Ba/F3 V617F tox: reduced viability of JAK2V617F-dependent Ba/F3 cells, primary screen, JAK2V617F inhibitor project, cell-based, Ba/F3 EpoR-JAK2V617F, luminescence. ATP luminescence. inhibition, % at 5.6 µM. actives 1.1% (n = 220,000);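 active = inhibition above the campaign mean plus 3 SD over all tested compounds, cut at about 24% in these data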;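 note: cytokine-independent growth of Ba/F3 cells driven by EpoR plus mutant JAK2; 0% = DMSO-treated cells and 100% = JAK inhibitor I control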
# KLF5 inhibitor: KLF5 expression inhibitors, primary screen, DLD-1 cells, luminescence. DLD-1 KLF5 promoter-luciferase reporter. inhibition, % at 5 µM. actives 0.23% (n = 290,000). AID 1700, 2009;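 active = inhibition above a per-plate limit of that plate's mean compound inhibition plus 3 SD, cut at about 60% in these data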;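 note: 0% = DMSO wells and 100% = LY294002 at 200 µM; higher means less KLF5 promoter-driven luciferase light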
# BaF3 tox: parental Ba/F3 cell viability inhibition, counter-screen for JAK2V617F inhibitor project, murine pro-B, CellTiter-Glo luminescence; inhibition, % at 5.6 µM; actives 1.1% (n = 220,000); CellTiter-Glo ATP luminescence;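 active = inhibition above a per-campaign cutoff, the mean inhibition of all tested compounds plus 3 SD, cut at about 27% in these data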;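 note: 0% = DMSO wells and 100% = JAK Inhibitor I control wells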
# IEC-6 tox confirm: cytotoxic compounds in IEC-6 epithelial cells, confirmation, cytotoxicity control, cell-based, luminescence | shares compounds with IEC-6 cytotox | IEC-6 rat intestinal epithelial viability | inhibition, % at 5 µM | actives 63% (n = 1,900) | AID 1907, 2009;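 note: 0% = vehicle and 100% = reference cytotoxic drug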
# Active calls of the source: *; u = inconclusive; x = no result given. Cut-off read from the data, not from the text of the source, unless noted: active = inhibition above about 22%; inactive = the rest.
SMILES,APP 5UTR inh,IEC-6 cytotox,aSyn UTR inh,Ba/F3 V617F tox,KLF5 inhibitor,BaF3 tox,IEC-6 tox confirm
O=C(Nc1ccccc1SCC1CSc2nc3ccccc3c(=O)n21)c1ccccc1Cl (stereo not drawn),-1,60*,27,-3,7,4,26*
C/C(=N\NC(=O)c1ccc(F)cc1)c1ccccn1,x,32*,-93,x,38,x,98*
COCc1[nH][nH]c(=O)c1C=Nc1ccc(C(F)(F)F)cc1,2,-8,-7,-2,-5,5,x
O=C(Nc1nnc(COc2ccc(Br)cc2)s1)c1ccco1,x,-1,13,-6,3,-1,x
COc1ccc(Cn2c(C3CC3)nc3ccc(NC(C)=O)cc3c2=O)cc1,-142,0,-121,-1,-99,3,x
Cc1ccc(C(=O)c2cc([N+](=O)[O-])ccc2N2CCCCC2)cc1C,94*,58*,56,83*,3,75*,61*
CC1CCCN(C(=O)c2cn(-c3ccccc3)nc2-c2cccnc2)C1 (stereo not drawn),x,x,-1,x,x,x,x
CCCn1c(SCC(=O)Nc2ccccc2OC)nnc1-c1ccco1,x,35*,2,x,39,x,16
NNC(=O)c1[nH]c(-c2ccccc2)cc1-c1ccccc1,x,28*,18,x,-40,x,-3
COc1ccccc1-n1nc(C(=O)O)c2ccccc2c1=O,-14,-3,7,-3,-52,69*,x
Cc1ccc(-c2noc(CCC(=O)NCC3CCCO3)n2)cc1 (stereo not drawn),-7,-1,-30,-1,-36,0,x
CCN1CCN(CCNC(=O)c2ccc(/C=C3/Sc4ccccc4N(Cc4ccccc4C)C3=O)cc2)CC1,-1,30*,26,7,-71,14,18
COc1ccc(Br)cc1/C=N/NC(=O)c1ccc(COc2ccc3c(c2)CCC3)o1,-4,2,-42,-2,-48,0,x
COc1ccc2[nH]c(-c3cccc(F)c3)cc(=O)c2c1,93*,75*,63*,76*,60,74*,60*
CC1=Nc2cc(C(=O)NCC3CCCO3)ccc2Sc2ccc(C)cc21 (stereo not drawn),x,79*,44,x,61,x,53*
CCOc1ccc(N=Cc2c(C)[nH]n(-c3nc4ccccc4[nH]3)c2=O)cc1,5,30*,39,28*,-23,34*,53*
O=C(Nc1ccccc1Cl)c1ccc([N+](=O)[O-])o1,x,47*,-139,x,-24,x,21
O=C(c1ccc(Br)cc1)C(CN1CCOCC1)c1ccccc1 (stereo not drawn),x,26*,-152,x,-32,x,8
Nc1ccc(-c2cnc(-c3ccc(N)cc3)nc2)cc1,-126,6,-34,9,-59,12,x
CC1(C)Cc2nc(Cl)c(C(N)=O)cc2CO1,x,3,12,1,-21,-1,x
CCOc1ccccc1NC(=O)c1ccc(C(=O)Nc2ccccc2OCC)nc1,x,-4,19,x,5,x,x
CCOc1ccc(-c2[nH]ncc2-c2ccc(OC)c(OC)c2)c(O)c1,70*,41*,x,53*,47,59*,50*
CCCN(CC(=O)Nc1ccccc1OC)C(=O)c1cc(-c2cccs2)nn1-c1ccccc1,x,x,12,x,x,x,x
COc1ccc(CCNc2ncnc3sc(C)cc23)cc1OC,x,27*,77*,x,-38,x,27*
C(=C\c1nnc2c3ccccc3ncn12)/c1ccccc1,72*,60*,53,82*,1,69*,20
SMILES,APP 5UTR inh,IEC-6 cytotox,aSyn UTR inh,Ba/F3 V617F tox,KLF5 inhibitor,BaF3 tox,IEC-6 tox confirm
Cc1cccc(Nc2nc(-c3ccc(O)cc3O)cs2)n1,x,4,-126,x,-131,x,x
CC(C)N1CCc2c(sc(NC(=O)CN3C(=O)c4ccccc4C3=O)c2C(N)=O)C1,-10,-1,12,-1,-25,6,x
CCC1=Nc2cc(C(=O)NCC3CCCO3)ccc2Sc2ccc(Cl)cc21 (stereo not drawn),x,35*,-74,5,19,6,38*
COc1ccc(CNc2ncnc3cc(OC)c(OC)cc23)cc1OC,12,7,5,5,-16,10,x
COc1ccc(-n2cc(-c3ccc(C)cc3)[n+]3c2SCC3)cc1,-2,27*,-23,94*,0,71*,21
CC(=O)Nc1ccc2c(c1)C(=O)c1ccccc1C2=O,-186,2,-185,3,-152,11,x
CCOC(=O)c1ccc(NC(=O)c2nc(S(=O)(=O)Cc3ccccc3)ncc2Cl)cc1,x,50*,u,x,23,x,16
O=C(/C=C/c1ccccc1)NCCS(=O)(=O)N1CCN(c2ccccc2)CC1,x,x,8,x,x,x,x
Cc1ccc2nc(SCc3nnc(-c4ccccc4Br)o3)[nH]c2c1,-16,22*,29,-4,-7,4,15
COc1ccc(C(=O)N[C@H](C(=O)Nc2nc3ccccc3[nH]2)C(C)C)cc1,77*,63*,106*,42*,-25,61*,59*
CCCNC(=S)NC1CC2CCCC(C1)N2Cc1ccc(F)cc1 (stereo not drawn),x,-2,-10,x,-16,x,x
CC1=CC(C)(C)Nc2ccc(OC(=O)CN3C(=O)CCC3=O)cc21,26,4,31,4,-10,4,x
CCOc1ccc(-n2c(C)cc(/C=N/NC(=O)C(N)=O)c2C)cc1,6,-2,16,0,-4,6,x
COc1ccc(/C=N/Nc2nc3ccccc3[nH]2)cc1OC,-42,8,-228,0,-14,0,x
CCOc1ccc2c(c1)C(C)=CC(C)(C)N2C(=O)Nc1ccccc1F,-7,2,-7,-3,-5,4,x
Cc1ccc(-c2[nH]c3ccccc3c2C(C[N+](=O)[O-])c2ccco2)cc1 (stereo not drawn),-14,25*,27,0,11,3,10
CCN1CCN(c2ccc(S(=O)(=O)N3CCCCC3)cc2NC(=O)COc2cc(C)ccc2Cl)CC1,x,x,-12,x,x,x,x
COc1ccc(Br)cc1CN(C)C(=O)c1cc(Cl)c2c(c1)OCCO2,x,6,34,x,7,x,x
COc1cc(C2C(C#N)=C(N)Oc3cc(O)ccc32)cc2c1OCO2 (stereo not drawn),-5,-2,-29,-3,-22,3,x
Fc1ccccc1CNc1ncnc2sccc12,x,16,4,x,4,x,x
C=CC[n+]1c(-c2ccc(Cl)cc2Cl)csc1Nc1c(C)n(C)n(-c2ccccc2)c1=O,19,13,14,1,-10,3,x
